From article PMC11006913

Tests used:
Assay in all cases: PBM; 200 nM protein, PBS
Settings in all cases: dsDNA, one strand shown
HESX1 [1] = biological target: HESX1 (Homo sapiens, UniProt Q9UBX0 95-180, R165K)
SHOX [2] = biological target: SHOX (Homo sapiens, UniProt O15266 103-189)
ALX4 = ALX4 (Homo sapiens, UniProt Q9H161 200-286, Q225E)
HESX1 [3] = biological target: HESX1 (Homo sapiens, UniProt Q9UBX0 95-180)
MSX2 = MSX2 (Homo sapiens, UniProt P35548 130-214, R199I)
ALX1 [4] = biological target: ALX1 (Homo sapiens, UniProt Q15699 118-204, L144V)
ALX1 (Homo sapiens, UniProt Q15699 118-204, L144V), sequence (Q15699 118-204 L144V): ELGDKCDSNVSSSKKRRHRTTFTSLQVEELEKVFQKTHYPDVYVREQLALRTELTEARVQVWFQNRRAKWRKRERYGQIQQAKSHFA

ALX3 [5] = biological target: ALX3 (Homo sapiens, UniProt O95076 139-225, N203Q)
ALX3 (Homo sapiens, UniProt O95076 139-225, N203Q), sequence (O95076 139-225 N203Q): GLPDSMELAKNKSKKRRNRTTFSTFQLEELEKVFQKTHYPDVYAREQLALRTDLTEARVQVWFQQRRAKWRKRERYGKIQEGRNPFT

SHOX [6] = biological target: SHOX (Homo sapiens, UniProt O15266 103-189, R173C)
SHOX (Homo sapiens, UniProt O15266 103-189, R173C), sequence (O15266 103-189 R173C): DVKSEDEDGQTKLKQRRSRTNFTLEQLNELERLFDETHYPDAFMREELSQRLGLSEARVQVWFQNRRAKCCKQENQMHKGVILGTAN

ALX1 [7] = biological target: ALX1 (Homo sapiens, UniProt Q15699 118-204, L144R)
ALX1 (Homo sapiens, UniProt Q15699 118-204, L144R), sequence (Q15699 118-204 L144R): as the sequence (Q15699 118-204 L144V) above, with V27R counted along it

ALX3 [8] = biological target: ALX3 (Homo sapiens, UniProt O95076 139-225)
ALX3 (Homo sapiens, UniProt O95076 139-225), sequence (O95076 139-225): as the sequence (O95076 139-225 N203Q) above, with Q65N counted along it

PROP1 [9] = biological target: PROP1 (Homo sapiens, UniProt O75360 56-141)
PROP1 (Homo sapiens, UniProt O75360 56-141), sequence (O75360 56-141): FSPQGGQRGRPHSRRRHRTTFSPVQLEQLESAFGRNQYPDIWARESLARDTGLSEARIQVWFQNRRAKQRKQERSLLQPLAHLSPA

HESX1 [10] = biological target: HESX1 (Homo sapiens, UniProt Q9UBX0 95-180, R109Q)
HESX1 (Homo sapiens, UniProt Q9UBX0 95-180, R109Q), sequence (Q9UBX0 95-180 R109Q): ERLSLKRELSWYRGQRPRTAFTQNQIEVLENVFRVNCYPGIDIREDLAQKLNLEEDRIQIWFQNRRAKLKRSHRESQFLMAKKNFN

PROP1 [11] = biological target: PROP1 (Homo sapiens, UniProt O75360 56-141, R99H)
PROP1 (Homo sapiens, UniProt O75360 56-141, R99H), sequence (O75360 56-141 R99H): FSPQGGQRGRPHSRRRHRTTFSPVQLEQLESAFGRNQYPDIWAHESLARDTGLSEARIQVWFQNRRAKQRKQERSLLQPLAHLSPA

ALX3 [12] = biological target: ALX3 (Homo sapiens, UniProt O95076 139-225, L168Q)
ALX3 (Homo sapiens, UniProt O95076 139-225, L168Q), sequence (O95076 139-225 L168Q): as the sequence (O95076 139-225 N203Q) above, with L30Q, Q65N counted along it

HESX1 [13] = biological target: HESX1 (Homo sapiens, UniProt Q9UBX0 95-180, P111T)
HESX1 (Homo sapiens, UniProt Q9UBX0 95-180, P111T), sequence (Q9UBX0 95-180 P111T): as the sequence (Q9UBX0 95-180 R109Q) above, with Q15R, P17T counted along it

ALX3 [14] = biological target: ALX3 (Homo sapiens, UniProt O95076 139-225, L168V)
ALX3 (Homo sapiens, UniProt O95076 139-225, L168V), sequence (O95076 139-225 L168V): as the sequence (O95076 139-225 N203Q) above, with L30V, Q65N counted along it

PROP1 [15] = biological target: PROP1 (Homo sapiens, UniProt O75360 56-141, F88S)
PROP1 (Homo sapiens, UniProt O75360 56-141, F88S), sequence (O75360 56-141 F88S): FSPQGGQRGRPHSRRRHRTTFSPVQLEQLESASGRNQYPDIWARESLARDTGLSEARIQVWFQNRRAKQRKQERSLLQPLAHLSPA

HESX1 [16] = biological target: HESX1 (Homo sapiens, UniProt Q9UBX0 95-180, F115L)
HESX1 (Homo sapiens, UniProt Q9UBX0 95-180, F115L), sequence (Q9UBX0 95-180 F115L): as the sequence (Q9UBX0 95-180 R109Q) above, with Q15R, F21L counted along it

ALX1 [17] = biological target: ALX1 (Homo sapiens, UniProt Q15699 118-204)
ALX1 (Homo sapiens, UniProt Q15699 118-204), sequence (Q15699 118-204): as the sequence (Q15699 118-204 L144V) above, with V27L counted along it

ALX3 [18] = biological target: ALX3 (Homo sapiens, UniProt O95076 139-225, N203S)
ALX3 (Homo sapiens, UniProt O95076 139-225, N203S), sequence (O95076 139-225 N203S): as the sequence (O95076 139-225 N203Q) above, with Q65S counted along it

HESX1 (Homo sapiens, UniProt Q9UBX0 95-180, R165K), sequence (Q9UBX0 95-180 R165K): as the sequence (Q9UBX0 95-180 R109Q) above, with Q15R, R71K counted along it
ALX4, sequence (Q9H161 200-286 Q225E): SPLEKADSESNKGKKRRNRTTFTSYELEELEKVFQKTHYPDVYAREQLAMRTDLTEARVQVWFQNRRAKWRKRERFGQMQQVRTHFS
MSX2, sequence (P35548 130-214 R199I): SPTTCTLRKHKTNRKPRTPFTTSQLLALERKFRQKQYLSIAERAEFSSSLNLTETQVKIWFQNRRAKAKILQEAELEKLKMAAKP
SHOX (Homo sapiens, UniProt O15266 103-189), sequence (O15266 103-189): as the sequence (O15266 103-189 R173C) above, with C71R counted along it
HESX1 (Homo sapiens, UniProt Q9UBX0 95-180), sequence (Q9UBX0 95-180): as the sequence (Q9UBX0 95-180 R109Q) above, with Q15R counted along it

Sequence	binding signal (HESX1 [1])	binding signal (SHOX [2])	binding signal (ALX4)	binding signal (HESX1 [3])	binding signal (MSX2)	binding signal (ALX1 [4])	binding signal (ALX3 [5])	binding signal (SHOX [6])	binding signal (ALX1 [7])	binding signal (ALX3 [8])	binding signal (PROP1 [9])	binding signal (HESX1 [10])	binding signal (PROP1 [11])	binding signal (ALX3 [12])	binding signal (HESX1 [13])	binding signal (ALX3 [14])	binding signal (PROP1 [15])	binding signal (HESX1 [16])	binding signal (ALX1 [17])	binding signal (ALX3 [18])
GTAATTAA	13.2 upbm affinity estimate (log intensity, higher = more binding, comparable within an allelic series)	12.8 upbm affinity estimate (log intensity, higher = more binding, comparable within an allelic series)	14 upbm affinity estimate (log intensity, higher = more binding, comparable within an allelic series)	13.3 upbm affinity estimate (log intensity, higher = more binding, comparable within an allelic series)	13.2 upbm affinity estimate (log intensity, higher = more binding, comparable within an allelic series)	12.2 upbm affinity estimate (log intensity, higher = more binding, comparable within an allelic series)	8.59 upbm affinity estimate (log intensity, higher = more binding, comparable within an allelic series)	10.3 upbm affinity estimate (log intensity, higher = more binding, comparable within an allelic series)	11.8 upbm affinity estimate (log intensity, higher = more binding, comparable within an allelic series)	12.9 upbm affinity estimate (log intensity, higher = more binding, comparable within an allelic series)	11.9 upbm affinity estimate (log intensity, higher = more binding, comparable within an allelic series)	9.89 upbm affinity estimate (log intensity, higher = more binding, comparable within an allelic series)	11.8 upbm affinity estimate (log intensity, higher = more binding, comparable within an allelic series)	11.2 upbm affinity estimate (log intensity, higher = more binding, comparable within an allelic series)	11.8 upbm affinity estimate (log intensity, higher = more binding, comparable within an allelic series)	10.8 upbm affinity estimate (log intensity, higher = more binding, comparable within an allelic series)	7.99 upbm affinity estimate (log intensity, higher = more binding, comparable within an allelic series)	8.12 upbm affinity estimate (log intensity, higher = more binding, comparable within an allelic series)	12.9 upbm affinity estimate (log intensity, higher = more binding, comparable within an allelic series)	8.7 upbm affinity estimate (log intensity, higher = more binding, comparable within an allelic series)
CTAATTAA	13.8 upbm affinity estimate (log intensity, higher = more binding, comparable within an allelic series)	13.4 upbm affinity estimate (log intensity, higher = more binding, comparable within an allelic series)	14.4 upbm affinity estimate (log intensity, higher = more binding, comparable within an allelic series)	13.6 upbm affinity estimate (log intensity, higher = more binding, comparable within an allelic series)	13.3 upbm affinity estimate (log intensity, higher = more binding, comparable within an allelic series)	12.3 upbm affinity estimate (log intensity, higher = more binding, comparable within an allelic series)	8.64 upbm affinity estimate (log intensity, higher = more binding, comparable within an allelic series)	11.1 upbm affinity estimate (log intensity, higher = more binding, comparable within an allelic series)	11.9 upbm affinity estimate (log intensity, higher = more binding, comparable within an allelic series)	12.9 upbm affinity estimate (log intensity, higher = more binding, comparable within an allelic series)	12.2 upbm affinity estimate (log intensity, higher = more binding, comparable within an allelic series)	11.2 upbm affinity estimate (log intensity, higher = more binding, comparable within an allelic series)	12.4 upbm affinity estimate (log intensity, higher = more binding, comparable within an allelic series)	11.6 upbm affinity estimate (log intensity, higher = more binding, comparable within an allelic series)	12.6 upbm affinity estimate (log intensity, higher = more binding, comparable within an allelic series)	11.4 upbm affinity estimate (log intensity, higher = more binding, comparable within an allelic series)	8.3 upbm affinity estimate (log intensity, higher = more binding, comparable within an allelic series)	8.61 upbm affinity estimate (log intensity, higher = more binding, comparable within an allelic series)	12.9 upbm affinity estimate (log intensity, higher = more binding, comparable within an allelic series)	8.84 upbm affinity estimate (log intensity, higher = more binding, comparable within an allelic series)
ATAATTAT	12.8 upbm affinity estimate (log intensity, higher = more binding, comparable within an allelic series)	12.1 upbm affinity estimate (log intensity, higher = more binding, comparable within an allelic series)	13.7 upbm affinity estimate (log intensity, higher = more binding, comparable within an allelic series)	12.8 upbm affinity estimate (log intensity, higher = more binding, comparable within an allelic series)	12.9 upbm affinity estimate (log intensity, higher = more binding, comparable within an allelic series)	11.9 upbm affinity estimate (log intensity, higher = more binding, comparable within an allelic series)	8.72 upbm affinity estimate (log intensity, higher = more binding, comparable within an allelic series)	9.85 upbm affinity estimate (log intensity, higher = more binding, comparable within an allelic series)	11.6 upbm affinity estimate (log intensity, higher = more binding, comparable within an allelic series)	12.7 upbm affinity estimate (log intensity, higher = more binding, comparable within an allelic series)	11.8 upbm affinity estimate (log intensity, higher = more binding, comparable within an allelic series)	9.01 upbm affinity estimate (log intensity, higher = more binding, comparable within an allelic series)	11.5 upbm affinity estimate (log intensity, higher = more binding, comparable within an allelic series)	10.8 upbm affinity estimate (log intensity, higher = more binding, comparable within an allelic series)	11.2 upbm affinity estimate (log intensity, higher = more binding, comparable within an allelic series)	10.4 upbm affinity estimate (log intensity, higher = more binding, comparable within an allelic series)	8.04 upbm affinity estimate (log intensity, higher = more binding, comparable within an allelic series)	7.94 upbm affinity estimate (log intensity, higher = more binding, comparable within an allelic series)	12.5 upbm affinity estimate (log intensity, higher = more binding, comparable within an allelic series)	8.79 upbm affinity estimate (log intensity, higher = more binding, comparable within an allelic series)
